We go through 40 compounds from PubChem BioAssay (NCATS).

Results filed as inconclusive are left out. Calls of active or inactive are those of the source. Calls follow the shape of the dose curve; as a rule, active = well fitted inhibition curve with a large enough effect in the repeat runs; inconclusive = weak or mixed curves; inactive = no such curve, though single readings can be large or run the other way.
Potency is read from the fitted curve at half-maximal effect.

Chain of Cytochrome P450 2C9 (Homo sapiens) (P11712 whole entry, looked up): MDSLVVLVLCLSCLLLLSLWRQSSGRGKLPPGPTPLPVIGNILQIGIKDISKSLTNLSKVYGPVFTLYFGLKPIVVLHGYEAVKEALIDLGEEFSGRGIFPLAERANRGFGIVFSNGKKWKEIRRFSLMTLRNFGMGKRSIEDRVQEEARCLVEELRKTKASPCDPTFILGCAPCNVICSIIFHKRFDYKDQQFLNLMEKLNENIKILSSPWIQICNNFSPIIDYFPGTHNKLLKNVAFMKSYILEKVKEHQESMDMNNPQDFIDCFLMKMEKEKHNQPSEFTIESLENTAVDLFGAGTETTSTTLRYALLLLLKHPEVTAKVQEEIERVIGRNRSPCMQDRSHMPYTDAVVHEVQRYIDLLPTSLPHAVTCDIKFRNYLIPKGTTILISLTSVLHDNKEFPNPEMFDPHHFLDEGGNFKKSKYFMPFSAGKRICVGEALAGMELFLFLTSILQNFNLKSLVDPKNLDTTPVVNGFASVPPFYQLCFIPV

This experiment addresses Cytochrome P450 2C9 (Homo sapiens) (UniProt P11712). Kind of experiment: Cytochrome P450 family 2 subfamily C member 9 (CYP2C9) small molecule antagonists: luciferase biochemical (cell-free) qHTS assay (AID 1645842). Also: nearly all actives have a fitted effect of over 55% in size. The settings on record: P450-Glo CYP2C9 enzyme assay, luciferin luminescence; series mostly up to 57.4 µM. As for the experimental part:
National Center for Advancing Translational Sciences [NCATS] Assay Overview: Cytochrome P450 (CYP) enzymes are membrane-bound hemeproteins that play a key role in metabolism of drugs and xenobiotics. Assaying the effect of chemicals on CYP isozymes is useful to minimize the adverse drug reactions and toxicities in drug development process. Chemical compounds were tested for their effect on CYP enzyme activities by using P450-Glo (TM) screening systems (Promega Corporation, Madison, WI). These systems provide a luminescent method containing proluciferin substrates and are converted to luciferin products by CYP isozymes. The luciferin products formed are detected with a luciferin detection reagent, and the amount of light produced is proportional to CYP activity. P450-Glo (TM) CYP2C9 screening system (Catalog. No. V9790) was used to detect the compounds that interfere in CYP2C9 activity.
Assay Protocol Summary: Two ul of enzyme-substrate mix supplemented with 0.4% Bovine Serum Albumin was dispensed into medium binding white/solid 1536-well plates (Greiner Bio-One North America Inc., Monroe, NC) using a Flying Reagent Dispenser (FRD, Aurora Discovery, San Diego, CA). […] The assay plates were incubated at room temperature for 10 min. Then 2 ul of NADPH regeneration solution was added to each well of the assay plates using an FRD and incubated at 37C for 1 h. The reaction was stopped by adding 4 ul of detection reagent using an FRD and after 20 min incubation at room temperature, the luminescence signal was measured using a ViewLux plate reader (Perkin Elmer, Shelton, CT). Data were expressed as relative luminescence units.
As for `Fc1ccc(-c2nc(-c3c(F)cccc3F)[nH]c2-c2ccncc2)cc1`, the Potency result was “inactive”.

As to `O=c1[nH]c2ccc(C#CCN3CCC(Cc4ccccc4)CC3)cc2[nH]1`, the Potency was 7.56 µM (active).

For `Cc1cc(C(=O)Nc2cc(Nc3ccc4c(/C=C/c5ccccn5)n[nH]c4c3)ccc2F)n(C)n1`, the Potency was 4.25 µM (active).

For the compound `O=C(N[C@H]1CCN(C(=O)c2cc(C(F)(F)F)cc(C(F)(F)F)c2)[C@H](Cc2ccc(Cl)cc2)C1)c1ccnc2ccccc12`, the Potency was 10.7 µM (active).

With `COc1cc(NC(=O)c2cc(C3CC3)on2)c(OC)cc1Cl`, the Potency is 10.7 µM (active).

As to `CC(C)(C)Oc1ccc(OCC2Cc3ccccc3CN2C(=O)c2cccc3ccccc23)cc1` (stereo not given), the Potency was 1.69 µM (active).

On to `CCn1c(=O)n([C@H]2CCCN(c3nccc(-c4cc5ccccc5o4)n3)C2)c2ccccc21`, for which the Potency was 1.69 µM (active).

As for `CCOc1cn(-c2ccc(F)cc2C)nc1C(=O)Nc1ccc(Oc2ccnc3cc(OC)c(OC)cc23)c(F)c1`, the Potency result was “inactive”.

Turning to `C[C@H](Nc1cc2c(-c3ccc4c(c3)OCO4)noc2cn1)c1ccccc1`, the Potency was 1.69 µM (active).

`COc1ccc2nccc(C(=O)CC[C@@H]3CCN(CC#Cc4cc(F)cc(F)c4F)C[C@@H]3C(=O)O)c2c1`: the Potency is 7.56 µM (active).

Turning to `Cc1cc(NC(=O)c2cccc(NC(=O)/C=C/CN(C)C)c2)ccc1Nc1nccc(-c2cccnc2)n1`, the Potency is 16.9 µM (active).

As for `COc1ccc(CN2CCN(C(=O)CCNC(=O)c3ccc(C(C)(C)C)cc3)CC2)cc1`, the Potency was 8.49 µM (active).

On to `CCOc1cccc(NC(=O)c2ccc(N3CCCC3)c(C(F)(F)F)c2)c1`, for which the Potency result was “inactive”.

As to `Cn1cc(-c2ccc(F)c(C(F)(F)F)c2)nc1C1CCN(c2ncnc3[nH]ncc23)CC1`, the Potency result was “inactive”.

Consider `CC(=O)c1ccc2c(c1)[C@H](NC(=O)c1ccc(F)c(Cl)c1)[C@H](O)C(C)(C)O2`, for which the Potency is 2.68 µM (active).

With `CCCc1cc2c(N3CCN(C4=NCC(C)(C)S4)CC3)ncnc2s1`, the Potency entry is “inactive”.

Regarding `COc1ccc(Cl)c(Nc2ncnc3cc(OCC4CCN(C)CC4)c(OC)cc23)c1`, the Potency entry was “inactive”.

Take `COc1cc2c(cc1OC)CN(C(=O)/C=C/c1c(-c3ccccc3)n(C)c3ncccc13)CC2`: the Potency was 0.268 µM (active).

Consider `CCN1CCC[C@@H]1CNC(=O)c1ccc2c(c1)NC(=O)c1cccc(C)c1S2`, for which the Potency entry was “inactive”.

Take `C[C@@H](O[C@H]1OCCN(Cc2nn(P(=O)(O)O)c(=O)[nH]2)[C@H]1c1ccc(F)cc1)c1cc(C(F)(F)F)cc(C(F)(F)F)c1`: the Potency was 13.1 µM (active).

Consider `COC(=O)N1CCC(n2ncc3c(N4CCOCC4)nc(-c4ccc(NC(=O)NC5CC5)cc4)nc32)CC1`, for which the Potency was 3.38 µM (active).

For `CC(C)(C)Sc1c(CC(C)(C)C(=O)O)n(Cc2ccc(Cl)cc2)c2ccc(OCc3ccc4ccccc4n3)cc12`, the Potency is 1.69 µM (active).

In the case of `OC1(CN2CCC(COc3noc4cccc(O[C@@H]5CCOC5)c34)CC2)CCOCC1`, the Potency is 9.52 µM (active).

Consider `Cc1noc(C)c1-c1cc(O)cc(C(O)c2ccccc2)c1` (stereo not given), for which the Potency is 0.849 µM (active).

As for `O=C(Nc1ccc(Cl)cc1)c1ccccc1NCc1ccncc1`, the Potency is 0.0379 µM (active).

For the compound `C=Cc1ccccc1`, the Potency result is “inactive”.

Regarding `O=C(CSc1nc2ccccc2c(=O)n1-c1ccccc1)Nc1ccc2c(c1)CCC2`, the Potency was 2.68 µM (active).

For the compound `COc1cc(N2CCC(O)CC2)ccc1Nc1nc(Nc2ccccc2S(=O)(=O)C(C)C)c2[nH]cnc2n1`, the Potency is 15.1 µM (active).

With `Cc1nc(C(=O)N2CCC[C@H]2Cc2nnc(-c3ccccc3)o2)c(-c2ccccc2F)s1`, the Potency is 10.7 µM (active).

Turning to `CCCCc1ccc(NS(=O)(=O)c2ccc(F)cc2)cc1`, the Potency was 1.69 µM (active).

Take `O=C(NCC1(c2nc(-c3ccccc3)cs2)CCOCC1)c1cccc(-c2noc(C(F)(F)F)n2)c1`: the Potency is 3.01 µM (active).

Regarding `CCOC(=O)[C@H](CCc1ccccc1)N[C@H]1CCCN2CCC[C@@H](C(=O)O)N2C1=O`, the Potency entry is “inactive”.

Take `O=C(Nc1nnc(-c2ccc3c(c2)OCCO3)o1)C1CCCCC1`: the Potency entry is “inactive”.

As for `Cc1nc(Nc2ccc(F)cc2)nc(N2CCc3ccccc3C2C)c1C` (stereo not given), the Potency was 5.35 µM (active).

As for `O=C1COc2nccc(-c3ccccc3F)c2CN1Cc1cc(C(F)(F)F)cc(C(F)(F)F)c1`, the Potency is 21.3 µM (active).

For `Cc1cn2cc(C(=O)N(C)CCO)cc(NC3CCOc4cccc(C)c43)c2n1` (stereo not given), the Potency was 19 µM (active).

Regarding `CCN1C(C)(C)CC(Oc2ccc(C(=O)Nc3ccc(NC(=O)Nc4cc(C(C)(C)C)on4)cc3)nc2)CC1(C)C`, the Potency entry was “inactive”.

`CN1CCN(Cc2ccc(NC(=O)Cc3ccc(Oc4cc(NC(=O)C5CC5)ncn4)cc3)cc2C(F)(F)F)CC1`: the Potency is 19 µM (active).

In the case of `Fc1ccc(-c2cncc(CN3CCN(c4cccc5c4OCCO5)CC3)c2)cc1`, the Potency was 10.7 µM (active).

In the case of `O=C(NNc1nc2cc(F)ccc2n2cccc12)c1cnccn1`, the Potency entry is “inactive”.
